From publication PMC7819943, “Rice protein-binding microarrays: a tool to detect cis-acting elements near promoter regions in rice” come the findings set out here.

The full ranking holds about 68,000 sequences; the median of “fluorescence intensity (a.u.)” is about 9,100, and the highest 2% start at about 16,000. The entries come from a sample that favours the highest values as a whole.

This experiment deals with OsWRKY34 (Oryza sativa, UniProt Q0JBA9 1-250). Kind of experiment: protein-binding microarray (RPBM); PBS, 2% BSA, 51.3 ng/ul salmon testes DNA, 50 uM zinc acetate, 200 nM TF, 25 C, 1 h; high values mean tight binding. As to conditions: protein: recombinant; tags: N-terminal polyhistidine and DsRed monomer fusion (pET32a); label: CyDye5-dUTP incorporated in the synthesized complementary strand; 3' TTTTT single-stranded linker to array surface; dsDNA, one strand shown. In short, it runs like this: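 Ni–NTA purification followed expression in E. coli BL21-CodonPlus of transcription factors fused N-terminally to a polyhistidine tag and DsRed. At 200 nM in PBS with 2% BSA, salmon testes DNA and 50 µM zinc acetate, the protein was incubated for 1 h at 25 °C with a custom Agilent array that had been primer-extended with Cy5-dUTP and blocked with 2% BSA. After washing, the array was read on an Axon 4000B scanner. The binding signal is per-feature fluorescence intensity in arbitrary units.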
Chain of OsWRKY34 (Q0JBA9 entry or part of it): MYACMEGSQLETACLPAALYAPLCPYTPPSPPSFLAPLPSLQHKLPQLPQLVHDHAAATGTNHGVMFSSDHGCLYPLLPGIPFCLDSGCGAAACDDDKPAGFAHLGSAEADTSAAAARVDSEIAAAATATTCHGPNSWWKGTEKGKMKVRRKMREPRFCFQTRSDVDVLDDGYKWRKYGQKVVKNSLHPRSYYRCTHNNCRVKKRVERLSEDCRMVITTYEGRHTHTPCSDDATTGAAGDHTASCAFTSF
As for “CCATGGCGGGGTGTATTGTTGTTGTATTTGGGGTTCTGGTCGGAGTCACCTAGTGCAG”, the binding signal was 19200 fluorescence intensity (a.u.).
Under “ATTTGATTTATTGTTAAATATACTTTCATGTACACATATACGGAGTCACCTAGTGCAG” stands 8240 fluorescence intensity (a.u.); under “TATTTGGTTTTGTAGGGGTTGGTTTGGGAAAATTGGAAAGCGGAGTCACCTAGTGCAG”, 16400 fluorescence intensity (a.u.); under “CACTAGGTGAGCAATTTTGTTACCACGTCCATGTGCTGATCGGAGTCACCTAGTGCAG”, 8810 fluorescence intensity (a.u.).
Regarding “GATGCATTTTTGTCTGGGCGTTGTCCTTGTGGAAGCATCTCGGAGTCACCTAGTGCAG”, the binding signal is 10000 fluorescence intensity (a.u.).
The same measure for “GTGCGAGCTGCGCCCGTGTGATGTGGGCGGGTGGGTGTTCCGGAGTCACCTAGTGCAG”: 16900 fluorescence intensity (a.u.); for “GCCCACCATTTCCCCAAACATTTCCACACATTCCTACAATCGGAGTCACCTAGTGCAG”: 13600 fluorescence intensity (a.u.).
Consider “AAATTAAATTTAAAAATTTAAATTTTGACTTTTTCTTGACCGGAGTCACCTAGTGCAG”, for which the binding signal was 8250 fluorescence intensity (a.u.).
Consider “TCGAGCTGGGTGGGGTTTTTATATGGGAGGAGAGGCCGCGCGGAGTCACCTAGTGCAG”, for which the binding signal was 16800 fluorescence intensity (a.u.).
The same measure for “TGGTGTTGTTGGTGTCGTCTTGTTCTTGTTTGTGTTTTCTCGGAGTCACCTAGTGCAG”: 15900 fluorescence intensity (a.u.).
On to “ACAAATCCTGGTCATTTCTTGACCGTATGAATTCTAGAAACGGAGTCACCTAGTGCAG”, for which the binding signal was 9650 fluorescence intensity (a.u.).
In the case of “GTGGCCTTTGGGAGCGGTGACCTGCTGCTCCATCCTTCATCGGAGTCACCTAGTGCAG”, the binding signal was 9620 fluorescence intensity (a.u.).
Under “TATCCACATACCACCTCTCCATTGGACCACAGTTTCTCTCCGGAGTCACCTAGTGCAG” stands 8340 fluorescence intensity (a.u.); under “CGGCTCGCTCAACCATACCACCTTTTCAAATTCATTTTTCCGGAGTCACCTAGTGCAG”, 11600 fluorescence intensity (a.u.); under “AACTAGGTCCCTCGGCGGTTTTGACTCCTGTTTTGTCCAACGGAGTCACCTAGTGCAG”, 12500 fluorescence intensity (a.u.).
For “CTCACTCCTGGCGCCGGTGACCTCTCTGCCACTCCACCGGCGGAGTCACCTAGTGCAG”, the binding signal is 8550 fluorescence intensity (a.u.).
Take “CTCTCTCTCTCTCTCTCTCTCTCTCTCCAACGCGCGCGCGCGGAGTCACCTAGTGCAG”: the binding signal was 8700 fluorescence intensity (a.u.).
For the sequence “ATTCTATACTTTTGTTTCCCTATCATTTGACGCTTTACACCGGAGTCACCTAGTGCAG”, the binding signal is 10000 fluorescence intensity (a.u.).
Turning to “CTCCGACGACCCCACCGTGCCCACCCCGACCGCCGTCTCGCGGAGTCACCTAGTGCAG”, the binding signal is 9650 fluorescence intensity (a.u.).
As for “AGTCTGAGCCACCTTTCATTACCCATCCAAGATTCGGTTTCGGAGTCACCTAGTGCAG”, the binding signal was 8900 fluorescence intensity (a.u.).
As for “GCTGTTCCATGCTCCACAACCCCGGGTCATTGACCCAATCCGGAGTCACCTAGTGCAG”, the binding signal is 16700 fluorescence intensity (a.u.).
With “GCATTGGTTGGTGGTTTGGTGACGGCTTCGTTGTAGGCCTCGGAGTCACCTAGTGCAG”, the binding signal was 9760 fluorescence intensity (a.u.).
For “TTTATTGTTGTTTTTGGGTTGGTTTGGTTTGATTCCGATGCGGAGTCACCTAGTGCAG”, the binding signal is 9120 fluorescence intensity (a.u.).
Under “ATTTTGATTAGTGCGTTTGATTAGTGGTGTTTATTATGTCCGGAGTCACCTAGTGCAG” stands 9410 fluorescence intensity (a.u.); under “TCCATGCCATCTGCTGAACAGACCCATGCATCCTTCAACTCGGAGTCACCTAGTGCAG”, 8920 fluorescence intensity (a.u.); under “CGAGAAGGGGATGGGGAGGAGGAGAGGGAGCGGGAGAGGGCGGAGTCACCTAGTGCAG”, 10100 fluorescence intensity (a.u.).
The same measure for “TTCTTTTTTTGGCTTCCTTTTTTTTGTGTGTATATATGTACGGAGTCACCTAGTGCAG”: 13700 fluorescence intensity (a.u.); for “TTTCTTTCTTTCTTTCTTGGGATCTTTTCCTTCTTTTTTTCGGAGTCACCTAGTGCAG”: 12600 fluorescence intensity (a.u.).
Consider “GGCTAGGTTGTGCGCGCCCTTCTCGATGTAGCAATAGCAACGGAGTCACCTAGTGCAG”, for which the binding signal is 8520 fluorescence intensity (a.u.).
Regarding “ATTTCTTGAACAGTTAAATACTTATAAATCCTTCACTTTTCGGAGTCACCTAGTGCAG”, the binding signal was 8050 fluorescence intensity (a.u.).
Under “ATCGACCTCCATTTTAACGTACGACTCCCTAAGAGACCCGCGGAGTCACCTAGTGCAG” stands 9660 fluorescence intensity (a.u.); under “GCGGCGGCGGGGCGGCGTCGGGGAGGGAGGAGGAGCAGTGCGGAGTCACCTAGTGCAG”, 10700 fluorescence intensity (a.u.).
Under “TTTTTTGTCGGACTTTTTTCTTCATTTTTTACCTCTTTTGCGGAGTCACCTAGTGCAG” stands 16900 fluorescence intensity (a.u.).
“TTCTTTCTTTTTTGGCGGGGACTACTCTTTACTTGAACCTCGGAGTCACCTAGTGCAG”: the binding signal was 12400 fluorescence intensity (a.u.).
Take “GCGTTTTCGGCGGGGAACGCGGGGAGGCGGGTGGGGTTGACGGAGTCACCTAGTGCAG”: the binding signal is 21800 fluorescence intensity (a.u.).
For the sequence “TTTTTATATGTTTGGTTCTTATGAGTTCCTAAGTGTGAAACGGAGTCACCTAGTGCAG”, the binding signal was 8230 fluorescence intensity (a.u.).
Under “TTGTTAATGCTAATTTTATCAACATGTGCTTTTCTTTTTACGGAGTCACCTAGTGCAG” stands 9500 fluorescence intensity (a.u.); under “ATGACGTCCAAAGCTTCACCTTTTTTTTTATATATAAACCCGGAGTCACCTAGTGCAG”, 8260 fluorescence intensity (a.u.); under “TGTCCACACTTCCCAACTCATTAAATAGTTTGTTTTTTGACGGAGTCACCTAGTGCAG”, 8320 fluorescence intensity (a.u.).
Under “AACAAACCAACCTAGGATACTACTGTCAATTTTCACAACCCGGAGTCACCTAGTGCAG” stands 9280 fluorescence intensity (a.u.).
As to “TGTTTGACGCCGTTGACTTTTTAACACATGTTTGACCGTTCGGAGTCACCTAGTGCAG”, the binding signal is 41700 fluorescence intensity (a.u.).
For “CACCAACGCGTCCCCACCGTGTCGCCTCCTGATTGGTTGTCGGAGTCACCTAGTGCAG”, the binding signal was 12100 fluorescence intensity (a.u.).
Under “TATTTACTTTATTTCCTCCATTTATGTCGTTTTAGTTTTGCGGAGTCACCTAGTGCAG” stands 9590 fluorescence intensity (a.u.); under “CTATATCGCACGTACTCCGGTACCAACGATCCTATACCATCGGAGTCACCTAGTGCAG”, 9910 fluorescence intensity (a.u.).
Under “TTCCTAAATATTTACGACGTTGACTTTTTTAAAAATGTTTCGGAGTCACCTAGTGCAG” stands 20100 fluorescence intensity (a.u.); under “ATGCTCGATCACATGCTTAATTCTTAGCTTTGTCCTAGTTCGGAGTCACCTAGTGCAG”, 8230 fluorescence intensity (a.u.).
In the case of “CTGAAGTGAGGGAGGGGAGGAGGTGGTGGTGGTGGGGAAGCGGAGTCACCTAGTGCAG”, the binding signal is 15600 fluorescence intensity (a.u.).
